The text below walks through data of the supplement of paper PMC10646978.

± gives the standard deviation.

Common to all, as to conditions: modulator concentration 10 µM
Assay [1] relates to RAW-Dual (murine macrophage reporter line). Nature of the assay: NF-kB reporter (SEAP) activity fold change vs agonist alone; higher = enhanced NF-kB activity. An outline of the steps:
(§1)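 RAW-Dual murine macrophage reporter cells were seeded at 50 000 per well in 384-well plates and pre-incubated 1 hour at 37 °C with compound pin-transferred to 10 μM final. After 1 hour, a PRR agonist was added and cells incubated overnight. Supernatant NF-κB (SEAP, QUANTI-Blue, 620 nm absorbance) and IRF (Lucia luciferase, QUANTI-Luc, luminescence) signals were divided by the mean agonist-only control on the same plate to give fold change. Two replicate plates were averaged, with errors by propagation.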

The test system is the same in assay [2]. Nature of the assay: IRF reporter (Lucia luciferase) activity fold change vs agonist alone; higher = enhanced IRF activity. An outline of the steps: as §1
Assay [3] shares this test system. The assay can be described thus: viability score (confluency relative to resting cells, overnight) (fraction); higher = more viable, active = viable (0.7 or more). An outline of the steps: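 RAW-Dual macrophages in 384-well plates were incubated overnight with compound, final concentration 10 μM. Confluency images from IncuCyte were processed in IncuCyte software into two masks covering all imaged wells. The viability score is each well's confluency relative to resting cells, and a compound met the cutoff when both masks exceeded 70% of resting cells.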

Where [4] appears, read: agonist: CpG ODN 1826 0.5 ug/mL.

Regarding `Cc1cc(=O)[nH]c(-n2nc(C)c(CCC(=O)N3CCN(C)CC3)c2C)n1`, the NF-kB reporter came out at 1.16 ± 0.092 in assay [1] (setting [4]), 1.13 ± 0.089 in assay [1] (agonist: LPS 0.1 ug/mL) and 0.977 ± 0.028 in assay [1] (agonist: MPLA […]). Also, the IRF reporter in assay [2] (agonist: 3'3'-cGAMP 10 ug/mL) was 1.01 ± 0.084; in assay [2] (agonist: LPS 0.1 ug/mL), 1.05 ± 0.12; in assay [2] (agonist: MPLA […]), 0.931 ± 0.095. Besides, the viability score in assay [3] is 0.994 (active).
As to `O=C(NCC1(O)CCOc2ccccc21)c1ccccc1C(F)(F)F` (stereo unspecified), the NF-kB reporter worked out at 1.85 ± 0.095 in assay [1] (setting [4]), 1.31 ± 0.24 in assay [1] (agonist: LPS 0.1 ug/mL) and 1.95 ± 0.67 in assay [1] (agonist: MPLA […]). The IRF reporter in assay [2] (agonist: 3'3'-cGAMP 10 ug/mL) is 0.687 ± 0.44; in assay [2] (agonist: LPS 0.1 ug/mL) it was 0.669 ± 0.34; in assay [2] (agonist: MPLA […]), 0.721 ± 0.084. The viability score in assay [3] was 0.574 (inactive).
Regarding `COC(C(=O)NNC(=O)c1ccccc1Cl)c1ccccc1` (stereo unspecified), the NF-kB reporter in assay [1] (setting [4]) was 1.3 ± 0.1; in assay [1] (agonist: LPS 0.1 ug/mL), 1.1 ± 0.1; in assay [1] (agonist: MPLA […]), 1.11 ± 0.1. In addition, the IRF reporter in assay [2] (agonist: 3'3'-cGAMP 10 ug/mL) stood at 0.618 ± 0.39; in assay [2] (agonist: LPS 0.1 ug/mL) it was 0.993 ± 0.069; in assay [2] (agonist: MPLA […]), 0.863 ± 0.081. Also, the viability score in assay [3] is 1.01 (active).
Turning to `COc1ccc(C(=O)Nc2cc(C)nc3c(C)cc(C)cc23)cc1OC`, the NF-kB reporter in assay [1] (setting [4]) was determined as 0.763 ± 0.18; in assay [1] (agonist: LPS 0.1 ug/mL), 0.948 ± 0.054; in assay [1] (agonist: MPLA […]) it was 0.838 ± 0.055. Moreover, the IRF reporter in assay [2] (agonist: 3'3'-cGAMP 10 ug/mL) was 0.501 ± 0.038; in assay [2] (agonist: LPS 0.1 ug/mL), 0.767 ± 0.15; in assay [2] (agonist: MPLA […]), 0.746 ± 0.07. In assay [3], the viability score is 0.589 (inactive).
For the molecule `Cc1ccc(NC(=O)CSc2nc3ccccc3[nH]2)cc1.Cl`, the NF-kB reporter in assay [1] (setting [4]) worked out at 1.28 ± 0.37; in assay [1] (agonist: LPS 0.1 ug/mL) it was 1.15 ± 0.1; in assay [1] (agonist: MPLA […]), 1.02 ± 0.068. Besides, the values for the IRF reporter in assay [2] (agonist: 3'3'-cGAMP 10 ug/mL), in assay [2] (agonist: LPS 0.1 ug/mL) and in assay [2] (agonist: MPLA […]) were 0.764 ± 0.036, 1.19 ± 0.13 and 1.42 ± 0.16, respectively. Further, the viability score in assay [3] is 0.388 (inactive).
`O=C(NN=Cc1ccc([N+](=O)[O-])s1)c1ccc(Br)cc1`: the NF-kB reporter stood at 0.968 ± 0.083 in assay [1] (setting [4]), 0.858 ± 0.082 in assay [1] (agonist: LPS 0.1 ug/mL) and 0.96 ± 0.09 in assay [1] (agonist: MPLA […]). Moreover, the values for the IRF reporter in assay [2] (agonist: 3'3'-cGAMP 10 ug/mL), in assay [2] (agonist: LPS 0.1 ug/mL) and in assay [2] (agonist: MPLA […]) were 0.395 ± 0.068, 1.18 ± 0.2 and 1.14 ± 0.28, respectively. Moreover, in assay [3], the viability score was 0.996 (active).
In the case of `CC(C)CN(C[C@@H](O)[C@H](Cc1ccccc1)NC(=O)O[C@H]1CO[C@H]2OCC[C@H]21)S(=O)(=O)c1ccc(N)cc1.CCO`, the NF-kB reporter in assay [1] (setting [4]) was 1.7 ± 0.13; in assay [1] (agonist: LPS 0.1 ug/mL), 1.11 ± 0.063; in assay [1] (agonist: MPLA […]), 1.7 ± 0.042. Moreover, the values for the IRF reporter in assay [2] (agonist: 3'3'-cGAMP 10 ug/mL), in assay [2] (agonist: LPS 0.1 ug/mL) and in assay [2] (agonist: MPLA […]) were 0.998 ± 0.056, 0.982 ± 0.12 and 1 ± 0.081, respectively. Besides, the viability score in assay [3] was 0.996 (active).
On to `COC(=O)C1=CN(CC2CCCO2)C=C(C(=O)OC)C1c1ccccc1OC` (stereo unspecified), for which the NF-kB reporter in assay [1] (setting [4]) worked out at 0.826 ± 0.066; in assay [1] (agonist: LPS 0.1 ug/mL), 0.849 ± 0.059; in assay [1] (agonist: MPLA […]), 1.3 ± 0.37. The IRF reporter in assay [2] (agonist: 3'3'-cGAMP 10 ug/mL) was 0.996 ± 0.059; in assay [2] (agonist: LPS 0.1 ug/mL), 1.34 ± 0.094; in assay [2] (agonist: MPLA […]) it was 1.41 ± 0.16. Also, the viability score in assay [3] is 1.02 (active).
With `CCOC(=O)c1ccc(N2C(=O)CC(N3CCN(c4ccc([N+](=O)[O-])cc4)CC3)C2=O)cc1` (stereo unspecified), the results for the NF-kB reporter in assay [1] (setting [4]), in assay [1] (agonist: LPS 0.1 ug/mL) and in assay [1] (agonist: MPLA […]) were 0.813 ± 0.072, 1.08 ± 0.066 and 0.928 ± 0.071, respectively. For the same molecule, the results for the IRF reporter in assay [2] (agonist: 3'3'-cGAMP 10 ug/mL), in assay [2] (agonist: LPS 0.1 ug/mL) and in assay [2] (agonist: MPLA […]) were 1.06 ± 0.039, 1.64 ± 0.13 and 1.47 ± 0.13, respectively. Further, the viability score in assay [3] was 0.997 (active).
In the case of `COc1ccc(C2C3=C(CC(c4ccccc4)CC3=O)Nc3ccccc3N2C(=O)C(C)C)cc1OC` (stereo unspecified), the NF-kB reporter is 1.02 ± 0.089 in assay [1] (setting [4]), 1.05 ± 0.063 in assay [1] (agonist: LPS 0.1 ug/mL) and 1.01 ± 0.071 in assay [1] (agonist: MPLA […]). Also, the results for the IRF reporter in assay [2] (agonist: 3'3'-cGAMP 10 ug/mL), in assay [2] (agonist: LPS 0.1 ug/mL) and in assay [2] (agonist: MPLA […]) were 1.02 ± 0.025, 1.56 ± 0.21 and 1.2 ± 0.087, respectively. Also, in assay [3], the viability score was 1.01 (active).
Turning to `Cl.Cl.OCCOCCN1CCN(C(c2ccccc2)c2ccc(Cl)cc2)CC1` (stereo unspecified), the results for the NF-kB reporter in assay [1] (setting [4]), in assay [1] (agonist: LPS 0.1 ug/mL) and in assay [1] (agonist: MPLA […]) were 1.21 ± 0.051, 1.51 ± 0.12 and 2.68 ± 0.22, respectively. For the same molecule, the IRF reporter in assay [2] (agonist: 3'3'-cGAMP 10 ug/mL) was 0.726 ± 0.034; in assay [2] (agonist: LPS 0.1 ug/mL), 1.27 ± 0.25; in assay [2] (agonist: MPLA […]), 1.45 ± 0.37. Further, the viability score in assay [3] was 0.965 (active).
`COC(=O)CSc1nc(O)c2c(C)c(C)sc2n1`: the NF-kB reporter in assay [1] (setting [4]) was found to be 0.808 ± 0.077; in assay [1] (agonist: LPS 0.1 ug/mL), 0.829 ± 0.04; in assay [1] (agonist: MPLA […]), 1.03 ± 0.1. The IRF reporter in assay [2] (agonist: 3'3'-cGAMP 10 ug/mL) amounted to 0.984 ± 0.046; in assay [2] (agonist: LPS 0.1 ug/mL) it was 1.49 ± 0.093; in assay [2] (agonist: MPLA […]), 1.55 ± 0.19. Besides, in assay [3], the viability score is 1.01 (active).
For the molecule `CCOC(=O)c1cnn(CCOc2ccccc2)c1N`, the NF-kB reporter amounted to 1.05 ± 0.081 in assay [1] (setting [4]), 0.851 ± 0.079 in assay [1] (agonist: LPS 0.1 ug/mL) and 1.02 ± 0.11 in assay [1] (agonist: MPLA […]). The values for the IRF reporter in assay [2] (agonist: 3'3'-cGAMP 10 ug/mL), in assay [2] (agonist: LPS 0.1 ug/mL) and in assay [2] (agonist: MPLA […]) were 0.975 ± 0.052, 1.22 ± 0.13 and 1.31 ± 0.2, respectively. In addition, the viability score in assay [3] was 1 (active).
